Laboratory results published in PubChem BioAssay (NCI).
The panel holds about 83,000 compounds, 20% with a hit somewhere; the sample as a whole holds those more often.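 The endpoint reported here, percent growth, reads 100 for growth as untreated, 0 for no net growth and -100 for all cells dead.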 Values without a mark were called inactive. Active and inactive are the calls of the source. How the source made its calls: active means growth percent below 10; inactive means the rest.

Legend:
Assay in all cases: NCI-60 one-dose screen, 48 h (100 = growth as untreated, 0 = no growth, -100 = all killed)
Conditions in all cases: 10 µM unless noted
SR leukemia = system: SR leukemia
RPMI-8226 leukemia = system: RPMI-8226 leukemia
OVCAR-8 ovarian = system: OVCAR-8 ovarian
OVCAR-5 ovarian = system: OVCAR-5 ovarian
OVCAR-4 ovarian = system: OVCAR-4 ovarian
SK-OV-3 ovarian = system: SK-OV-3 ovarian
IGROV1 ovarian = system: IGROV1 ovarian
OVCAR-3 ovarian = system: OVCAR-3 ovarian
HS 578T breast = system: HS 578T breast
NCI/ADR-RES ovarian = system: NCI/ADR-RES ovarian
T-47D breast = system: T-47D breast
BT-549 breast = system: BT-549 breast
MDA-MB-435 melanoma = system: MDA-MB-435 melanoma
SW-620 colon = system: SW-620 colon
MCF7 breast = system: MCF7 breast
HCC-2998 colon = system: HCC-2998 colon
KM12 colon = system: KM12 colon
HCT-116 colon = system: HCT-116 colon

SMILES | growth (SR leukemia) | growth (RPMI-8226 leukemia) [%] | growth (OVCAR-8 ovarian) [%] | growth (OVCAR-5 ovarian) [%] | growth (OVCAR-4 ovarian) | growth (SK-OV-3 ovarian) [%] | growth (IGROV1 ovarian) [%] | growth (OVCAR-3 ovarian) | growth (HS 578T breast) [%] | growth (NCI/ADR-RES ovarian) [%] | growth (T-47D breast) | growth (BT-549 breast) [%] | growth (MDA-MB-435 melanoma) | growth (SW-620 colon) [%] | growth (MCF7 breast) [%] | growth (HCC-2998 colon) [%] | growth (KM12 colon) | growth (HCT-116 colon) [%]
CN(C)c1ccc(-c2ccc3[nH]c(=O)nc(-c4ccccc4)c3c2)cn1 | 16.2% | 56.5 | 63.8 | 65.9 | 70.4% | 63.5 | 49.7 | 5.38% (active) | 55.6 | 49.4 | 61% | 41.9 | -11.9% (active) | 24.5 | 25.9 | 66.3 | 19.8% | 
N#Cc1c(N)nn(C(=O)c2ccc(NC(=O)c3ccccn3)cc2)c1-c1ccc(Cl)cc1 | 50% | 43.6 | 18.4 | 62.7 | -2.76% (active) | 67.2 | 11.1 | 6.15% (active) | 28.6 | 28.5 | -16.7% (active) | 15.5 | 33.9% | 13.9 | 36.4 | 14.9 | -26.3% (active) | 12.4
Cc1ccc(C(=O)C2=C(O)C(=O)N(Cc3cccnc3)C2c2ccccc2F)o1 (centres undefined) | 97.3% | 105 | 92.6 | 101 | 106% | 94.5 | 68.2 | 97.4% | 102 | 98.9 | 95.2% | 99.2 |  | 103 | 98.3 | 94.3 | 106% | 95.2
Cc1occc1-c1n[nH]c(=S)n1N1C(=O)CSC1=S | 102% | 93.8 | 101 | 99.6 | 107% | 106 | 102 | 103% | 101 | 101 | 104% | 108 | 99.5% | 94.8 | 94.4 | 112 | 99% | 
COc1cccc(C(=O)NCCNc2cc(-c3cn(-c4ccccc4)nc3-c3cccc(OC)c3)ccn2)c1 | 2.08% (active) | 39.1 | 40 | 91.7 | 49.6% | 54.6 | 74.1 | 54.5% | 61.8 | 47.2 | 22.1% | 40.8 |  | 71.1 | 56.7 | 63.9 | 41.5% | 40.9
NNC(=O)c1nc(N)n(-c2ccc(S(N)(=O)=O)cc2)n1 | 88.5% | 91.4 | 96.2 | 101 | 100% | 94.7 | 103 | 89.2% | 94.5 | 100 | 93.5% | 92.7 | 97.8% | 96 | 102 |  | 95.5% | 95.3
N=c1sc(Cc2ccc(Cl)cc2)cn1CC(=O)c1ccc(F)cc1 | 87.4% | 74.1 | 80 | 71 | 69% | 107 | 78.2 | 92.6% | 96.9 | 73.9 | 64.6% | 94.9 | 37% | 53.5 | 55 | 59 | 39.9% | 
COc1ccc(-c2cc(-c3cc(OC)ccc3OC)nc(SCC(=O)c3ccccc3)c2C#N)cc1 | 83.3% | 105 | 96.6 | 103 | 91.8% | 86.7 | 97.3 | 108% | 97.3 | 93.1 | 80.8% |  | 103% | 98.6 | 98.3 | 108 | 96.8% | 88.5
CCCCn1c(=O)c2c(nc(NCCc3ccc(O)c(O)c3)n2CCC)n(CCCC)c1=O | 35.9% | 74.8 | 75.5 | 97.9 | 45.5% | 96.3 | 82.5 | 65.2% | 66.5 | 77.2 | 49.3% | 102 | 82.6% | 89.1 | 65 |  | 61.3% | 63.3
